# Assays:
# [1] = target: T1, Serine/threonine-protein kinase TBK1 (Homo sapiens) (UniProt Q9UHD2); settings: at 10 µM
# T1 sequence (whole entry): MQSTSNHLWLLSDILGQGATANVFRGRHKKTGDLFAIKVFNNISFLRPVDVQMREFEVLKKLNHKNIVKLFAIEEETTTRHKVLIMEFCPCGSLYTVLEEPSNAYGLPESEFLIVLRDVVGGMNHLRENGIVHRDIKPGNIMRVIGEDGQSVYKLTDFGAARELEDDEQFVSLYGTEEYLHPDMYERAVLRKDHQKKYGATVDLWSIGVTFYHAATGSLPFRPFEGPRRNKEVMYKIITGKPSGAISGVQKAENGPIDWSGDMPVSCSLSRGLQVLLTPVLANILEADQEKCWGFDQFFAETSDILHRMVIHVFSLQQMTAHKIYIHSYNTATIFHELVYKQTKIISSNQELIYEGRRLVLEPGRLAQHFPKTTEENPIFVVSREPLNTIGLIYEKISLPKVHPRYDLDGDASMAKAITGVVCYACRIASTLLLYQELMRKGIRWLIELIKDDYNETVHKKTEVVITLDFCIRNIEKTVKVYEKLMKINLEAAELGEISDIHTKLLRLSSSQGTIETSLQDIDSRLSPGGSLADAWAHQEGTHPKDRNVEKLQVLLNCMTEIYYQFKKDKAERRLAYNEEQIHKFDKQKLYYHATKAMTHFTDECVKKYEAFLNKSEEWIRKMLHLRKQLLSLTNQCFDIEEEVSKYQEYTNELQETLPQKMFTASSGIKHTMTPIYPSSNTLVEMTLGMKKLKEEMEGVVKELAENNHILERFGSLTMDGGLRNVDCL
# [2] = target: T2, TGF-beta receptor type-1 (Homo sapiens) (UniProt P36897); settings: at 1 µM
# T2 sequence (whole entry): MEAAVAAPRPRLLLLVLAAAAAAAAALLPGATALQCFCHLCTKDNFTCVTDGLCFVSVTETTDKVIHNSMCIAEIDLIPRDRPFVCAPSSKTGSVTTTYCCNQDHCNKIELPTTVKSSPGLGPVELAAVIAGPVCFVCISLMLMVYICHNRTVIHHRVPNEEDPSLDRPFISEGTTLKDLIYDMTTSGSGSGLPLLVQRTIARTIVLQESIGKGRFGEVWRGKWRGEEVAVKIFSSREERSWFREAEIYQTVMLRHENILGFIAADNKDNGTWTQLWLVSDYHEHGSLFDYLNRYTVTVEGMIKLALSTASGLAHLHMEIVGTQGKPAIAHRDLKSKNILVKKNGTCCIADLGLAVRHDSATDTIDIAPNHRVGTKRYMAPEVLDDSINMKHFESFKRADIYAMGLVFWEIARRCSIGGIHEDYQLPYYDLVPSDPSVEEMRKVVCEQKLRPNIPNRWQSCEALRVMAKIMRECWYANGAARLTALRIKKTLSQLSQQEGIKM
# [3] = target: T2, TGF-beta receptor type-1 (Homo sapiens); settings: at 10 µM
# [4] = target: Insulin-like growth factor 1 receptor (Homo sapiens) (UniProt P08069); settings: at 1 µM
# Chain of Insulin-like growth factor 1 receptor (Homo sapiens) (P08069 31-736 limits assumed): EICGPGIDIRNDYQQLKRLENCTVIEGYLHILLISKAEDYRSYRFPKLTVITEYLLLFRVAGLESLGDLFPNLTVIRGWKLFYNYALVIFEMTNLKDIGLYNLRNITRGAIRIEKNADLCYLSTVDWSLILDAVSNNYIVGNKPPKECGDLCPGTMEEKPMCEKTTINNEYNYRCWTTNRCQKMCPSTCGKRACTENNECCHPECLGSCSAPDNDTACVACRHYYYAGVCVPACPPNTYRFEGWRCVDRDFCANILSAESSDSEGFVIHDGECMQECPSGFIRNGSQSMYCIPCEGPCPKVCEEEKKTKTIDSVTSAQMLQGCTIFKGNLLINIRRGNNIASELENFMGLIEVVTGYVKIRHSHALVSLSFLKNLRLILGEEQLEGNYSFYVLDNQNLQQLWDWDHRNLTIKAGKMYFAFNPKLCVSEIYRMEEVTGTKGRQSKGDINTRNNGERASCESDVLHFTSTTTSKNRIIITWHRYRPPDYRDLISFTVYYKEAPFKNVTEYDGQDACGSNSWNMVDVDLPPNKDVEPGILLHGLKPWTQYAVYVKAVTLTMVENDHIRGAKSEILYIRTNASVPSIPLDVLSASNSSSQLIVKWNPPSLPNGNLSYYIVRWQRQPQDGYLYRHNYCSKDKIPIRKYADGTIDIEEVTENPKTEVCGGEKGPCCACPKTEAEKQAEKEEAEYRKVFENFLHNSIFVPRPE
# Chain of Insulin-like growth factor 1 receptor (Homo sapiens) (P08069 741-1367 limits assumed): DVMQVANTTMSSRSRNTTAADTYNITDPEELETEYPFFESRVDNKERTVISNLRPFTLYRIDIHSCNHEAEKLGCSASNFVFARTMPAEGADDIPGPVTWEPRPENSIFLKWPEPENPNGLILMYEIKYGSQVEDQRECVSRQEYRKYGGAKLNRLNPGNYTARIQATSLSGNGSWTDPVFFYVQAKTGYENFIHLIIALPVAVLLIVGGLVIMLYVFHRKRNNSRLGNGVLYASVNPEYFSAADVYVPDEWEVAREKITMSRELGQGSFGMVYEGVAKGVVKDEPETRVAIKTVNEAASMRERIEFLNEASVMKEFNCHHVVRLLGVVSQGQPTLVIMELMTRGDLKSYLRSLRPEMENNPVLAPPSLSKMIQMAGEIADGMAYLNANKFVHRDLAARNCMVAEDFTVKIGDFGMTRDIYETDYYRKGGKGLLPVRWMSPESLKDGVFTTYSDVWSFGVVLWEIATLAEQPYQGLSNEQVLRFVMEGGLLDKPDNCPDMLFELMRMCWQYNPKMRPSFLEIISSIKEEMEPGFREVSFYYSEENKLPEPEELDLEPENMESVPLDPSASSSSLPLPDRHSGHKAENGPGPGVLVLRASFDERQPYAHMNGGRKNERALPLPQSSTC
# [5] = target: Insulin-like growth factor 1 receptor (Homo sapiens) (UniProt P08069); settings: at 10 µM
# [6] = target: T3, Inhibitor of nuclear factor kappa-B kinase subunit alpha (Homo sapiens) (UniProt O15111); settings: at 1 µM
# T3 sequence (whole entry): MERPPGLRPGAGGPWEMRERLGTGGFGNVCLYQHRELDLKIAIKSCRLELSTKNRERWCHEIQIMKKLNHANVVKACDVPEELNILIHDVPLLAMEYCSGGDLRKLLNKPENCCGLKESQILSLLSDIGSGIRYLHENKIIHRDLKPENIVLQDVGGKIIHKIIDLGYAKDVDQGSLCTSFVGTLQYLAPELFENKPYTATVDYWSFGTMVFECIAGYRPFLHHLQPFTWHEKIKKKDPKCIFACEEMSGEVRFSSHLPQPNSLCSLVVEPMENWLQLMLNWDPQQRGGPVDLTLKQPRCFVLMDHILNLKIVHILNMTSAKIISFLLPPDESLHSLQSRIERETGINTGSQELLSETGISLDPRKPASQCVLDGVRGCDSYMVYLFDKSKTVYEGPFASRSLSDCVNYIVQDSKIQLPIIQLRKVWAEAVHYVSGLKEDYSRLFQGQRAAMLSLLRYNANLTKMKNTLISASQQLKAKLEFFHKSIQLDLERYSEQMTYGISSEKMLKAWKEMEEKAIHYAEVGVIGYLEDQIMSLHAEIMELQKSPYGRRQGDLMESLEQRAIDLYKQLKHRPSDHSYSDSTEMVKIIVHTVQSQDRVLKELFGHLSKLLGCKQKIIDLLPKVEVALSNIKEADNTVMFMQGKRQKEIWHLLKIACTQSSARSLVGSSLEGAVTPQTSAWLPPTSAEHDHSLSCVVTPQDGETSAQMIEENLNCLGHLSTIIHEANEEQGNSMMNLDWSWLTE
# [7] = target: T3, Inhibitor of nuclear factor kappa-B kinase subunit alpha (Homo sapiens); settings: at 10 µM
# [8] = target: T4, Inhibitor of nuclear factor kappa-B kinase subunit beta (Homo sapiens) (UniProt O14920); settings: at 1 µM
# T4 sequence (whole entry): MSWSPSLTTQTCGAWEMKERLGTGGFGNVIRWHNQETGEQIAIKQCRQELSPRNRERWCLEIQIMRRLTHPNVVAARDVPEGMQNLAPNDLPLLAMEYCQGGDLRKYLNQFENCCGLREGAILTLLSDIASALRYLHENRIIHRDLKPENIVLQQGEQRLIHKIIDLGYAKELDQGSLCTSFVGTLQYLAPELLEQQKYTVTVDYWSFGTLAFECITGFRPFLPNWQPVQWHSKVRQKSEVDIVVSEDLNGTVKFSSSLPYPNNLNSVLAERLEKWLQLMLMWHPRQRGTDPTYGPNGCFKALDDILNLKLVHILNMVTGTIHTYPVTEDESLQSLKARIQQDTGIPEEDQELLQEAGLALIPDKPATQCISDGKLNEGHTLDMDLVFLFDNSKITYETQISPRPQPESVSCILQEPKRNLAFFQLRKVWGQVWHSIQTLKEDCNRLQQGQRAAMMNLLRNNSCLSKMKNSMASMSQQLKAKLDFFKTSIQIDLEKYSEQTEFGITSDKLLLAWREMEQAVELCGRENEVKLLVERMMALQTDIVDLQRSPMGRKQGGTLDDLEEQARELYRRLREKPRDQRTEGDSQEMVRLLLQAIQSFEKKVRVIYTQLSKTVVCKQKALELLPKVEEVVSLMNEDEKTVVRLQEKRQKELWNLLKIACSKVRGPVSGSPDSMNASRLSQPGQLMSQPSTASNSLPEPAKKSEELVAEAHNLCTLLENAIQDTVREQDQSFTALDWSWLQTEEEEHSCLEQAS
# [9] = target: T4, Inhibitor of nuclear factor kappa-B kinase subunit beta (Homo sapiens); settings: at 10 µM
# [10] = target: Insulin receptor (Homo sapiens) (UniProt P06213); settings: at 1 µM
# Chain of Insulin receptor (Homo sapiens) (P06213 28-758 limits assumed): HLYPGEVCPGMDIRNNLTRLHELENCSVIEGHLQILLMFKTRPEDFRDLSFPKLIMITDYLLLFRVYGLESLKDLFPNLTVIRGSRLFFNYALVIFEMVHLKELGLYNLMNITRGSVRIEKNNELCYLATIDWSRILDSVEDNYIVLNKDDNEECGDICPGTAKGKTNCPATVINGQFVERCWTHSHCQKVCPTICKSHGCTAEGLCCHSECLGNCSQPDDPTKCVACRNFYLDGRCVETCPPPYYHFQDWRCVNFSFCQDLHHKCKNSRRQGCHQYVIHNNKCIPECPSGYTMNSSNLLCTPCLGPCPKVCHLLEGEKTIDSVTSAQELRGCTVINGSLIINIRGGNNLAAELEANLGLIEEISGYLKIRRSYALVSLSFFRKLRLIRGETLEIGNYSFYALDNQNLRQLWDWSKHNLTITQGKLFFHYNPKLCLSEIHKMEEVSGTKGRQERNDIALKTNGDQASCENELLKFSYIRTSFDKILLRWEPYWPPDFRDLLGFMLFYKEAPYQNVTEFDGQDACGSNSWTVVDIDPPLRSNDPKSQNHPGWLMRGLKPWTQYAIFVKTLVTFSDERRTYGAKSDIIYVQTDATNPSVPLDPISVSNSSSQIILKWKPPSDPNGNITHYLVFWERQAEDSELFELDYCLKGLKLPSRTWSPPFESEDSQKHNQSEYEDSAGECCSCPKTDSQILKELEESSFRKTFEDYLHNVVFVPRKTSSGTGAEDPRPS
# Chain of Insulin receptor (Homo sapiens) (P06213 763-1382 limits assumed): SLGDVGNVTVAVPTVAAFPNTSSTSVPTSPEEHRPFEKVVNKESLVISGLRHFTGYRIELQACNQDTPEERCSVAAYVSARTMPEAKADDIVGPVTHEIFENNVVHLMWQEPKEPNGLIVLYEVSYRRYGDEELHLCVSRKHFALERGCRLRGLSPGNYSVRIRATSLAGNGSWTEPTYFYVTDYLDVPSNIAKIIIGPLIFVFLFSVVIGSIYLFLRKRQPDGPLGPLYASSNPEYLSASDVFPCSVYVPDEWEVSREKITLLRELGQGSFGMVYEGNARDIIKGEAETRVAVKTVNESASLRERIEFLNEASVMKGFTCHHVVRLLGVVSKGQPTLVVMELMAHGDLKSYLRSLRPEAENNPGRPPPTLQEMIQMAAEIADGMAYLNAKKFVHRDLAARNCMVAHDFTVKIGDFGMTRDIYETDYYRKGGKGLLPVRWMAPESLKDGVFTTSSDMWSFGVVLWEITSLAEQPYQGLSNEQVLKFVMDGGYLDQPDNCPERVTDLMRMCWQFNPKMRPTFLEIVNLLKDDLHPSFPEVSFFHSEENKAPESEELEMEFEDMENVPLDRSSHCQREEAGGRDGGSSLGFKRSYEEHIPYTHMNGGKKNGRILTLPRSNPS
smiles,measurement,setting,value
CC(C)(C)n1nc(Cc2cccc3ccccc23)c2c(N)ncnc21,residual activity,[1],67%
same,residual activity,[2],78%
same,residual activity,[3],57%
same,residual activity,[4],100%
same,residual activity,[5],73%
same,residual activity,[6],99%
same,residual activity,[7],128%
same,residual activity,[8],104%
same,residual activity,[9],92%
same,residual activity,[10],98%

# — ChEMBL document CHEMBL2218924, “A broad activity screen in support of a chemogenomic map for kinase signalling research and drug discovery” (Biochem J, 2013)
